# Experimental data reported in PubChem BioAssay (NCATS).
# Results filed as inconclusive are left out. Where a call stands in place of a potency, no number is given. Where a structure was tested more than once in an assay, its records may differ in their call. Calls of active or inactive are those of the source. Calls follow the shape of the dose curve; as a rule, active = well fitted inhibition curve with a large enough effect; inconclusive = small, poorly fitted or top-dose-only effect; inactive = flat fitted curve, though single readings scatter. *1 amine or outer side, *2 acyl side, *3 side chain or, on linkers, in order; H or OH if unused. Where a SMILES comes first, the peptide text is derived from it. Bridges are numbered along the chain shown (N, C = ends). [ ]: non-standard residue; d: D form. The star is where a group is joined. pTerphenylCO(4''-OnC5H11) = CCCCCOc1ccc(-c2ccc(-c3ccc(C(=O)*)cc3)cc2)cc1; Orn(4R-OH,5R-OH) = O=C([C@H](C[C@@H](O)[C@@H](O)N[*:3])N[*:1])[*:2]; hTyr(3S-OH,4S-OH) = N[C@H](C(=O)O)[C@H](O)[C@@H](O)c1ccc(O)cc1; Pro(3S-OH,4S-Me) = C[C@H]1CN[C@H](C(=O)O)[C@H]1O; Hyp = O=C(O)[C@@H]1C[C@@H](O)CN1
# Target: Phospholipid hydroperoxide glutathione peroxidase GPX4 (Homo sapiens) (UniProt P36969)
# Test: Primary qHTS Assay for Inhibitors of Recombinant Selenoprotein Glutathione Peroxidase 4 (GPX4) (AID 1845192); also: nearly all actives have a fitted effect of over 65% in size
# Conditions: recombinant GPX4, GR-coupled NADPH fluorescence, 15 min; series mostly up to 50 µM
# Procedure, shortened: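 NADPH consumption followed by fluorescence at 340/450 nm, t=0 and after 15 min at room temperature. Reaction started with cumene hydroperoxide (0.5 mM final) after 30 min compound–GPX4 preincubation; final 200 nM GPX4, 100 nM GR, 1 mM GSH, 0.5 mM NADPH.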
# Potency is read from the fitted curve at half-maximal effect.
# Chain of Phospholipid hydroperoxide glutathione peroxidase GPX4 (Homo sapiens) (P36969 whole entry, looked up): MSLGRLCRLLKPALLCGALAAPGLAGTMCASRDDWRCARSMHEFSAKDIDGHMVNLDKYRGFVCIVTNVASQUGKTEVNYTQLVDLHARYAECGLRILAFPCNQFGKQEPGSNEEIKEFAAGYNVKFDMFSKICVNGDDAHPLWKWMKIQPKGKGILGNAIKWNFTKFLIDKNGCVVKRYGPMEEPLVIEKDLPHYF
row,SMILES,Potency
1,CS(=O)(=O)Nc1cc2occ(NC=O)c(=O)c2cc1Oc1ccccc1,18 µM (active) and inactive
2,CC(=O)S[C@@H]1CC2=CC(=O)CC[C@]2(C)[C@H]2CC[C@@]3(C)[C@@H](CC[C@@]34CCC(=O)O4)[C@H]12,inactive
3,C=C1CCC[C@]2(C)CC/C(=C(/CO)C(=O)OC)C[C@@H]12,inactive
4,CC(C)C[C@@H]1NC(=O)[C@@H]2C[C@@]34C[C@@H]5[C@@]6(C)CCCC(C)(C)C6CC[C@@]5(C)N(c5ccccc53)[C@H]4N2C1=O (some centres undefined),inactive
5,COc1cc(F)c(F)c(Nc2ccc(I)cc2F)c1NS(=O)(=O)C1(CC(O)CO)CC1 (centres undefined),inactive
6,NCCCC[C@H](NC(=O)[C@@H]1CCCN1C(=O)[C@@H]1CSSC[C@H](N)C(=O)N[C@@H](Cc2ccc(O)cc2)C(=O)N[C@@H](Cc2ccccc2)C(=O)N[C@@H](CCC(N)=O)C(=O)N[C@@H](CC(N)=O)C(=O)N1)C(=O)NCC(N)=O,17.8 µM (active)
7,CCC1C(=O)N(C)c2cnc(Nc3ccc(C(=O)NC4CCN(C)CC4)cc3OC)nc2N1C1CCCC1 (centres undefined),inactive
8,COC(=O)N1CC2(CC2)C[C@H](C(=O)NO)[C@H]1C(=O)N1CCN(c2ccccc2)CC1,inactive
9,N#Cc1ccc(Nc2nc(-c3ccc(O)cc3O)cs2)cc1C(F)(F)F,inactive
10,CCOC(=O)COc1ccc2c(=O)cc(-c3ccccc3)oc2c1,inactive
11,C=C(NC(=O)C(=C)NC(=O)c1csc(C2=NC3c4csc(n4)C4NC(=O)c5csc(n5)C(C(C)(O)C(C)O)NC(=O)C5CSC(=N5)/C(=C/C)NC(=O)C(C(C)O)NC(=O)c5csc(n5)C3(CC2)NC(=O)C(C)NC(=O)C(=C)NC(=O)C(C)NC(=O)C(C(C)CC)NC2C=Cc3c(C(C)O)cc(nc3C2O)C(=O)OC4C)n1)C(N)=O (centres undefined),inactive
12,CCCOc1ccc2nc(NC(=O)OC)sc2c1,inactive
13,O=C(CCCN1CCC(n2c(=S)[nH]c3ccccc32)CC1)c1ccc(F)cc1,4.47 µM (active)
14,CN(C)C(CCOc1cccc2ccccc12)c1ccccc1 (centres undefined),inactive
15,CN1CCC(c2cn(C)c3ccc(OS(=O)(=O)c4c(F)cccc4F)cc23)CC1,inactive
16,CC[C@H]1OC(=O)[C@H](C)[C@@H](O[C@H]2C[C@@](C)(OC)[C@@H](O)[C@H](C)O2)[C@H](C)[C@@H](O[C@H]2O[C@H](C)C[C@H](N(C)C)[C@H]2O)[C@](C)(O)C[C@@H](C)C(=O)[C@H](C)[C@@H](O)[C@]1(C)O,inactive
17,COc1ccc2[nH]c(=O)c3c(c2c1)OC(C)(C)C=C3,inactive
18,CC(C)(C)Oc1ccc(OCC2Cc3ccccc3CN2C(=O)c2cccc3ccccc23)cc1 (centres undefined),inactive
19,Cn1ncc(Cl)c1-c1cc(C(=O)N[C@H](CN)Cc2ccc(F)c(F)c2)oc1Cl,inactive
20,CS(=O)(=O)c1ccc(Oc2cc(F)cc(C#N)c2)c2c1[C@H](O)C(F)(F)C2,inactive

row,SMILES,Potency
1,C=C1/C(=C/C=C2\CCC[C@]3(C)[C@@H]([C@H](C)/C=C/[C@H](O)C4CC4)CC[C@@H]23)C[C@@H](O)C[C@@H]1O,inactive
2,CN1CCC(NC(=O)c2cc(-c3c(O)cc(O)cc3Oc3ccc([N+](=O)[O-])cc3)on2)CC1,inactive
3,Cc1c(Cl)cccc1S(=O)(=O)Nc1nc(NCCc2ccccc2)nc2c1CN(Cc1ccccc1)CC2,inactive
4,CN[C@@H]1CCc2[nH]c3ccc(C(N)=O)cc3c2C1,inactive
5,O=c1cc(NCCCN[C@@H]2CCOc3c(Br)cc(Br)cc32)[nH]c2ccsc12,inactive
6,COCC(c1ccc(C(F)(F)F)cc1)N1CCN(C2(C)CCN(C(=O)c3c(C)ncnc3C)CC2)CC1C (centres undefined),inactive
7,Cc1cc(-c2cnc(N)c3c(-c4ccc5scnc5c4)csc23)n(C)n1,inactive
8,Cc1cc2c(F)c(Oc3ncnn4cc(OCC(C)OC(=O)C(C)N)c(C)c34)ccc2[nH]1 (centres undefined),inactive
9,C=C1/C(=C/C=C2\CCC[C@@]3(C)C2CCC3[C@H](C)/C=C/[C@@H](O)C2CC2)C[C@@H](O)C[C@@H]1O (some centres undefined),inactive
10,CCC/C=C/c1cc2c(C=O)c(O)c(CC=C(C)C)cc2o1,inactive
11,CCCCCCCC(=O)CC[C@@H]1[C@@H](C/C=C\CCCC(=O)OC(C)C)[C@@H](O)C[C@H]1O,inactive
12,COc1cc(/C=C/C(=O)NCCn2c(C(F)(F)F)cc3ccccc32)cc(OC)c1OC,inactive
13,CCN(CC)CCCS(=O)(=O)N[C@H](CCc1ccccc1)c1nc(Cc2ccc(Br)cc2)no1,inactive
14,NC(=O)c1cnc(N[C@@H]2CCCC[C@H]2N)nc1Nc1cccc(-n2nccn2)c1,inactive
15,CCCCCCCCCCCCCCCC(=O)O[C@@H]1CC(C)=C(/C=C/C(C)=C/C=C/C(C)=C/C=C/C=C(C)/C=C/C=C(C)/C=C/C2=C(C)C[C@@H](OC(=O)CCCCCCCCCCCCCCC)CC2(C)C)C(C)(C)C1,1.26 µM (active)
16,CC#CCn1c(N2CCCC(N)C2)nc2c1c(=O)n(Cc1nc(C)c3ccccc3n1)c(=O)n2C (centres undefined),inactive
17,"CCCCCOc1ccc(-c2ccc(-c3ccc(C(=O)N[C@H]4C[C@@H](O)[C@@H](O)NC(=O)[C@@H]5[C@@H](O)[C@@H](C)CN5C(=O)[C@H]([C@@H](C)O)NC(=O)[C@H]([C@H](O)[C@@H](O)c5ccc(O)cc5)NC(=O)[C@@H]5C[C@@H](O)CN5C(=O)[C@H]([C@@H](C)O)NC4=O)cc3)cc2)cc1 ({pTerphenylCO(4''-OnC5H11)}-[Orn(4R-OH,5R-OH)]T[Hyp][hTyr(3S-OH,4S-OH)]T[Pro(3S-OH,4S-Me)]; lactam 1-C)",inactive
18,C=CC(C)(O)CC[C@@H]1[C@@]2(C)CCCC(C)(C)C2CC[C@@]1(C)O (some centres undefined),inactive
19,CC1(C)S[C@@H]2[C@H](NC(=O)C(C(=O)Oc3ccc4c(c3)CCC4)c3ccccc3)C(=O)N2[C@H]1C(=O)O (some centres undefined),8.91 µM (active)
